Test results from PubChem BioAssay.
The source made the active and inactive calls.

Key:
[1] = system: Human papillomavirus type 1a protein E7 (residues 44-93); assay: HPV1a E7 fragment binders on microarrays, primary screen, biochemical, small-molecule microarray, residues 44-93, 635 nm fluorescence (AID 1108); details: small-molecule microarray binding, fluorescence 635 nm; higher = more signal;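 further: E7 fragment applied at 1 µg/mL in TBST for 1 h at 4 C; score combines spot fluorescence with its signal to noise ratio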
[2] = modulators of HCV replicon luciferase signal, primary screen, HCV replication inhibitor project, Huh7 cells, luciferase reporter (AID 1109); details: 48 h, higher = more signal;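 further: huh7 hepatoma cells harbouring a luciferase neomycin HCV replicon reporter; luciferase luminescence as measure of HCV replicon replication; test concentration not given here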
[3] = biological target: Left-right determination factor 2 (Homo sapiens) (UniProt O00292); assay: LEFTY2 binders on small-molecule microarrays, primary screen, biochemical, small-molecule microarray, 635 nm fluorescence scan (AID 1110); details: LEFTY2 binding, higher = more signal
Sequence of Left-right determination factor 2 (Homo sapiens) (O00292 whole entry, looked up): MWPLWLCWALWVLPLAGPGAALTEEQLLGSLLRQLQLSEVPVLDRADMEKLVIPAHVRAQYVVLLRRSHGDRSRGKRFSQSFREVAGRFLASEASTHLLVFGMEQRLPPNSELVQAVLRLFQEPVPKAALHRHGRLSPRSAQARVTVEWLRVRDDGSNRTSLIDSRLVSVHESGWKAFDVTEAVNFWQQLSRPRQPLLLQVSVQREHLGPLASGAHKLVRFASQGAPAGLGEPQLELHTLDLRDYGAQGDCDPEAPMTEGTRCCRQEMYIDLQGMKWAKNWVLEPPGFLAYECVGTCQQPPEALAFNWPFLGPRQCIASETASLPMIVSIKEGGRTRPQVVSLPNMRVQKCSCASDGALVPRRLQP

[4] = biological target: Calmodulin-1 (Homo sapiens) (UniProt P0DP23); assay: CALM1 binders on microarrays, EGTA buffer, profiling panel, biochemical, small-molecule microarray, Cy5-labelled CALM1 (AID 1111); details: Cy5-CALM1 binding fluorescence, higher = more signal;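 further: labelled calmodulin applied in Tris saline Tween buffer holding calcium plus EGTA and DTT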
[5] = biological target: Calmodulin-1 (Homo sapiens) (UniProt P0DP23); assay: calcium-bound CALM1 binders on microarrays, profiling panel, artefact control for SMM control-protein annotation, biochemical, small-molecule microarray, Cy5-labelled CALM1, plus calcium (AID 1112); details: Cy5-CALM1 binding fluorescence, higher = more signal;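 further: score merges spot fluorescence with signal to noise from triplicate slides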
[6] = small-molecule microarray binders of probe aWnt5a, primary screen, biochemical, biotinylated probe, 635/667 nm fluorescence (AID 1113); details: higher = more signal;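 further: score merges 667 nm fluorescence intensity with signal-to-noise per printed feature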
[7] = small-molecule microarray binders of probe aShh, primary screen, biochemical, biotinylated probe, 635/667 nm fluorescence (AID 1114); details: higher = more signal;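 further: probe is biotin-labelled aShh protein from a stem cell growth factor screen; measures binding of labelled protein to compounds printed on the slide; score merges feature fluorescence at 667 nm with signal-to-noise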
[8] = small-molecule microarray binders of probe aNog, primary screen, biochemical, biotinylated probe, 635/667 nm fluorescence (AID 1115); details: higher = more signal;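 further: probe is biotinylated aNog protein used at 0.15 µg/mL for 1 h at 4 C; z-score combines 667 nm fluorescence of each spot with its signal to noise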
[9] = biological target: Torsin-1A-interacting protein 1 (Homo sapiens) (UniProt Q5JTV8); assay: LAP1 binders from COS7 cell lysate, primary screen, small-molecule microarray, 635/667 nm fluorescence (AID 1116); details: COS7-hLAP1 lysate binding, 635 nm fluorescence, higher = more signal
Sequence of Torsin-1A-interacting protein 1 (Homo sapiens) (Q5JTV8 whole entry, looked up): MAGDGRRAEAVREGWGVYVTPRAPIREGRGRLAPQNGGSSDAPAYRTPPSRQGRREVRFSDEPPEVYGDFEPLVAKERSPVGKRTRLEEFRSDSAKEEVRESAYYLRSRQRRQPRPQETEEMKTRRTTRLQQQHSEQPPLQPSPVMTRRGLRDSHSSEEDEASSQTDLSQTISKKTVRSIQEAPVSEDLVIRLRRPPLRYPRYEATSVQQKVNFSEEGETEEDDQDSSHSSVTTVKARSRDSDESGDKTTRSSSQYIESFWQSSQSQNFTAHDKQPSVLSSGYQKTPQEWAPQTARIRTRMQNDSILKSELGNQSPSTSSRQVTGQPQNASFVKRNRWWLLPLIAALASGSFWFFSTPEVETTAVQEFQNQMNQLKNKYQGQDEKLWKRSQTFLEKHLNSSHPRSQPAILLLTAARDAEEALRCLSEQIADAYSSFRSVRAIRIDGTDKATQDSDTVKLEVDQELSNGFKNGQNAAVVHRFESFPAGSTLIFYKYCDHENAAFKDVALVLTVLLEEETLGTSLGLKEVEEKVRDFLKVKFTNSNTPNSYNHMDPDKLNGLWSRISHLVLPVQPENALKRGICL

[10] = biological target: Alpha-bungarotoxin (Bungarus multicinctus) (UniProt P60615); assay: alpha-bungarotoxin binders on microarray, profiling panel, artefact control for SMM control protein annotation, biochemical, small-molecule microarray, Alexa647 label, 635/667 nm fluorescence (AID 1117); details: alpha-BTX-A647 binding fluorescence, higher = more signal
Sequence of Alpha-bungarotoxin (Bungarus multicinctus) (P60615 whole entry, looked up): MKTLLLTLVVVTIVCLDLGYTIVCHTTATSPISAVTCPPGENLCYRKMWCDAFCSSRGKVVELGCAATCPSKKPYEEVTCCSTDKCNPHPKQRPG

[11] = biological target: Albumin (Bos taurus) (UniProt P02769); assay: bovine serum albumin binders on microarray, profiling panel, artefact control for SMM control protein annotation, biochemical, small-molecule microarray, Alexa647 label, 635/667 nm fluorescence (AID 1118); details: BSA-A647 binding, fluorescence 635 nm, higher = more signal;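 further: score merges 667 nm emission intensity and signal-to-noise per printed compound spot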
Sequence of Albumin (Bos taurus) (P02769 whole entry, looked up): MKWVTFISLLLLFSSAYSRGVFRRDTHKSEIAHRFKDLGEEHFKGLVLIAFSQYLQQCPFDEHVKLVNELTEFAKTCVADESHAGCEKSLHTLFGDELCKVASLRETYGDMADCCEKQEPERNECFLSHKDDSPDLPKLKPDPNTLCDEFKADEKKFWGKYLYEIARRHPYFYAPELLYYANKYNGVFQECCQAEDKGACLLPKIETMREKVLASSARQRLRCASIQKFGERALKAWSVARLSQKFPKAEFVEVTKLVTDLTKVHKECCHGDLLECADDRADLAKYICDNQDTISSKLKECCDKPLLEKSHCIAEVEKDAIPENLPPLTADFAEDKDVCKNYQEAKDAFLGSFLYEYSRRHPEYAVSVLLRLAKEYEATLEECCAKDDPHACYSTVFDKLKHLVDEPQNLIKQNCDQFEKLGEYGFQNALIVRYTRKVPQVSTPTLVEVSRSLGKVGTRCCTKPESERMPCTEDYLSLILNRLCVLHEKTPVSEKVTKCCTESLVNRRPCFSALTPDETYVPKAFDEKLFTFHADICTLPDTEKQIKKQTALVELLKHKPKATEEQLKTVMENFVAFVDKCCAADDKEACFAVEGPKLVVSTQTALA

[12] = small-molecule microarray binders of probe aXIP, primary screen, biochemical, NeuroSMM set, 635/667 nm fluorescence (AID 1119); details: higher = more signal, called active from +8 up or from −8 down;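 further: probe is the protein aXip251-270 applied at 1 µg/mL to compound-printed slides; binding of probe to printed compounds measured as 667 nm fluorescence plus signal to noise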
[13] = small-molecule binders of probe aNOTCH3, primary screen, biochemical, small-molecule microarray, 635/667 nm fluorescence (AID 1120); details: higher = more signal;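 further: probe is a biotin-tagged antibody raised against NOTCH3 rather than NOTCH3 protein; score merges spot fluorescence near 667 nm with spot signal to noise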
[14] = small-molecule binders of probe aNOTCH2, primary screen, biochemical, small-molecule microarray, 635/667 nm fluorescence (AID 1121); details: higher = more signal;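 further: score merges feature fluorescence read at 667 nm with its signal to noise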
[15] = biological target: Carbonic anhydrase 2 (Homo sapiens) (UniProt P00918); assay: CAII small-molecule binders, profiling panel, biochemical, small-molecule microarray, Alexa647-labelled CAII (AID 1122); details: CAII-A647 binding fluorescence, higher = more signal
[16] = COS7 lysate on small-molecule microarray, probe aHis, 635 nm (AID 1123); details: COS7 cell lysate, fluorescence, higher = more signal;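 further: z-score combines 667nm fluorescence intensity with signal-to-noise per printed compound spot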
[17] = compound binding in COS7 lysate, probe aLAP1, primary screen, cell lysate, small-molecule microarray (AID 1124); details: probe aLAP1, fluorescence, higher = more signal;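 further: lysate comes from COS7 cells expressing LAP1 and is applied at 0.3 µg/mL; score merges spot fluorescence near 667 nm with signal-to-noise over triplicate slides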
[18] = system: Sam68 (KHDRBS1); assay: Sam68 small-molecule binders, primary screen, biochemical, small-molecule microarray, 635 nm fluorescence (AID 1125); details: small-molecule microarray binding, higher = more signal;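 further: score merges 667 nm channel intensity with signal to noise over triplicate slides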
[19] = system: Chordin-like protein 2 (CHRDL2); assay: CHRDL2 small-molecule binders, primary screen, biochemical, small-molecule microarray, 635 nm fluorescence (AID 1126); details: small-molecule microarray binding, fluorescence 635 nm; higher = more signal;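 further: printed compound slides probed with Chrdl2 protein at 4 µg/mL for 1 h at 4 C; score merges 667 nm emission intensity with signal to noise over three replicate slides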
[20] = biological target: Concanavalin-A (Canavalia ensiformis) (UniProt P02866); assay: ConA small-molecule binders, primary screen, artefact control for SMM control protein annotation, biochemical, small-molecule microarray, Alexa647 label, 635 nm (AID 1127); details: ConA-A647 binding fluorescence, higher = more signal;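 further: z combines 667 nm emission intensity with signal-to-noise across three replicate slides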
Sequence of Concanavalin-A (Canavalia ensiformis) (P02866 whole entry, looked up): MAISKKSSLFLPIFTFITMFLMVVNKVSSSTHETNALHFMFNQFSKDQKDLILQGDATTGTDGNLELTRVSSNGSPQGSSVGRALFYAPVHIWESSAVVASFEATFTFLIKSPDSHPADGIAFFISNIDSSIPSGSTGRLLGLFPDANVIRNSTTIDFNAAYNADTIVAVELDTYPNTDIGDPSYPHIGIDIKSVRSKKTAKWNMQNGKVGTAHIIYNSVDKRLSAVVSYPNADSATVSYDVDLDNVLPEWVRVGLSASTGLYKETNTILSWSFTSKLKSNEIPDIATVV

Row | Structure (SMILES) | composite z-score [1] | z-score [2] | composite z-score [3] | composite z-score [4] | composite z-score [5] | composite z-score [6] | composite z-score [7] | composite z-score [8] | composite z-score [9] | composite z-score [10] | composite z-score [11] | composite Z-score [12] | composite z-score [13] | composite z-score [14] | composite z-score [15] | composite z-score [16] | composite z-score [17] | composite z-score [18] | composite z-score [19] | composite z-score [20]
1 | CC(C)[Si]1(C(C)C)OCc2cc(-c3ccc(-c4ccc(Cl)c(Cl)c4)o3)nc(CCc3ccccc3)c21 | -0.655 | -0.826 | 0.198 | -0.307 | 0.688 | -0.054 | -0.601 | 0.428 | -0.395 | -0.327 | -0.176 | 0.182 (inactive) | -0.0362 | -0.171 | 0.384 | 0.587 | 0.112 | -0.0975 | 0.0164 | -0.843
2 | COCCOC(=O)N1C(=O)[C@@]2(c3cc(C#CCNC(N)=O)ccc31)[C@H](c1ccc(OCCO)cc1)N1[C@H](c3ccccc3)[C@H](c3ccccc3)OC(=O)[C@H]1[C@@H]2C(=O)NC[C@H](O)c1ccccc1 | 1.26 | -0.711 | 0.799 | 1.22 | 0.226 | -0.0792 | -0.138 | 1.21 | 0.878 | 1.61 | 0.633 | -0.524 (inactive) | 0.206 | -0.013 | 0.225 | 0.0755 | 0.442 | 1.29 | 0.84 | 1.14
3 | CC(C)C(=C=CC[C@@H](O)c1cccc(OCCO)c1)C[C@@H](O)c1ccccn1 | 0.0406 | -0.658 | -0.315 | -0.303 | -0.207 | -0.152 | -0.154 | -0.104 | 1.63 | -0.142 | 0.0608 | -0.259 (inactive) | -0.0362 | -0.123 | 0.26 | -0.293 | 0.726 | -0.228 | -0.377 | -0.155
4 | CC(C)CNC(=O)[C@@]1(C)c2ccccc2C(=O)N(Cc2cc(C(F)(F)F)cc(C(F)(F)F)c2)[C@H]1c1ccc(CO)cc1 | 0.267 | -0.447 | -0.557 | -0.438 | 0.507 | -0.175 | -0.291 | -0.318 | 0.0492 | -0.0153 | 0.184 | 0.635 (inactive) | -0.242 | -0.111 | 0.72 | 0.79 | -0.205 | 0.108 | -0.307 | 0.0758
5 | COc1ccc([Si](C)(C)[C@@H]2[C@@H](CCn3cc([C@H](O)c4ccccc4)nn3)O[C@]3(C(=O)N(c4ccccc4)c4ccccc43)[C@H]2C)cc1 | -0.0404 | -3.76 | -0.184 | 0.052 | -0.336 | -0.096 | 0.413 | 0.383 | 0.0664 | 0.351 | -0.591 | -0.424 (inactive) | -0.145 | -0.131 | 0.0028 | 0.233 | -0.232 | 0.548 | -0.063 | 0.503
6 | C=C[C@@H](OC)[C@H](OC(=O)Nc1ccc(OC)cc1)c1ccc(OC)c(O)c1 | -0.546 | 0.15 | -1.86 | -0.56 | -0.194 | -0.154 | -0.367 | -0.45 | -0.386 | -0.382 | -0.787 | 0.43 (inactive) | -0.246 | -0.203 | 0.415 | 1.36 | 0.0218 | -0.853 | -0.96 | -0.613
7 | COC(=O)[C@@]1(Cc2ccc(F)cc2)[C@H]2c3cc(C(=O)N(C)C)n(Cc4c(CO)[nH]cc(C)c4=O)c3C[C@H]2CN1C(=O)c1ccccc1 | -0.275 | -0.573 | -0.104 | 0.263 | -0.184 | 0.0375 | 0.649 | 1.38 | 1.16 | 0.0084 | 0.569 | 0.266 (inactive) | 0.26 | 0.224 | 0.866 | 0.816 | 1.41 | -0.279 | 0.146 | -0.189
8 | O=C1[C@@H]2[C@@H](CC(COc3ccccc3)=C3[C@@H](CCc4ccccc4)OB(O)C[C@@H]32)C(=O)N1Cc1ccccc1 | -0.458 | -1.36 | 0.222 | 0.0454 | 0.171 | -0.124 | -0.0011 | -0.465 | -0.0169 | -0.0025 | -0.0421 | 0.196 (inactive) | 0.0242 | -0.13 | 0.413 | 0.782 | 0.111 | -0.258 | 0.139 | 0.0019
9 | O=C1C2C=CC(C(O)c3cc(C(F)(F)F)cc(C(F)(F)F)c3)N(Nc3ccccc3F)C2C(=O)N1c1ccccc1 (stereo not given) | 0.962 | -2.74 | -0.327 | 0.896 | 0.681 | -0.043 | 0.957 | 1.97 | 0.985 | 0.383 | 1.01 | -0.147 (inactive) | 0.114 | -0.0005 | 0.752 | 2.86 | 1.06 | 1.01 | -0.217 | 0.443
10 | CCOC(=O)C[C@H]1[C@H](OC(=O)c2ccc(-c3ccccc3)cc2)[C@@H](NC(=O)Cc2ccc(OC)cc2)c2cc(OCCCO)ccc2N1C(=O)Cc1ccc(OC)cc1 | 0.102 | -0.261 | -0.0069 | 0.655 | 0.767 | -0.0114 | 0.0952 | 0.0759 | 0.456 | 0.913 | 0.793 | -0.263 (inactive) | -0.0647 | -0.112 | -0.0866 | 0.584 | 0.234 | 0.496 | -0.565 | -0.0542
